About 83,000 compounds went through this panel and 20% of them were active in at least one assay; those are over-represented in the sample as a whole.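 Method: cells in 96-well plates; compound added at one concentration; 48 h incubation; percent growth measured; values under 10 scored active.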 Calls of active or inactive are those of the source.

The assay concerns HL-60(TB) leukemia. The experiment in a line: NCI-60 one-dose screen, 48 h (100 = growth as untreated, 0 = no growth, -100 = all killed). The settings on record: 10 µM unless noted.
On to `CCC(c1ccc(OC)cc1)C(CC)c1ccc(O)c(CN2CCCCC2)c1` (stereo unspecified), for which the growth was 52.6% (inactive). For the molecule `Clc1ccc(Nc2ccnc(NCCCNc3ccnc4cc(Cl)ccc34)n2)cc1`, the growth was -72.3% (active). For the molecule `CC1(C)CC[C@]2(C(=O)N3CCOCC3)CC[C@]3(C)C(=CC[C@@H]4[C@@]5(C)C/C(=C/c6ccncc6)C(=O)C(C)(C)[C@@H]5CC[C@]43C)[C@@H]2C1`, the growth was -37.6% (active). As to `Cc1nc(Nc2ccc(F)c(Cl)c2)sc1C(=O)O`, the growth was 11.6% (inactive).

With `Cc1cccc(-c2cc(O)c(C(=O)N3CCOCC3)s2)c1`, the growth was 24.5% (inactive). For the molecule `CC(C)CSc1ncnc2nc[nH]c12`, the growth is 133% (inactive).

`CN1CCN(C(=O)[C@@]2(C)CC[C@]3(C)CC[C@]4(C)C(=CC[C@@H]5[C@@]6(C)CC[C@H](OC(=O)c7cccnc7)C(C)(C)[C@@H]6CC[C@]54C)[C@@H]3C2)CC1`: the growth was -49.1% (active). As for `CCOC(=O)NNc1nncc2ccccc12`, the growth is 103% (inactive).

`CCN1C(=O)N(CC)C2C1NC(=O)N2/N=C/C=C/c1ccccc1` (stereo unspecified): the growth is 0.782% (active). On to `Cc1nc2ccccc2c(N)c1-c1cc(C)c2c(C)nc3ccccc3c2n1`, for which the growth is -66.5% (active). Turning to `CCCCCCCCCCSc1ncnc2nc[nH]c12`, the growth is 73.9% (inactive). With `CS(=O)(=O)Nc1cc(-c2ccc3ncnc(Nc4ccc5[nH]ncc5c4)c3c2)cnc1Cl` the figure was 55.5% (inactive); with `COc1ncc(-c2ccc3nccc(C#CCCCCC(=O)O)c3c2)cc1NS(=O)(=O)c1ccc(F)cc1F`, 26.8% (inactive); with `CC1(C)CC2=C3C=C[C@@H]4[C@@]5(C)CCC(=O)C(C)(C)[C@@H]5CC[C@@]4(C)[C@]3(C)CC[C@@]2(C(=O)O)C[C@H]1O`, 23% (inactive).

On to `O=C(Nc1cc([N+](=O)[O-])c2[nH]c(=O)c3ccccc3c2c1)C(F)(F)F`, for which the growth is 94.4% (inactive). Turning to `CC(=O)NNC(=S)N/C=C/c1c(C)ccc([N+](=O)[O-])c1[N+](=O)[O-]`, the growth was 99.9% (inactive).

The values are drawn from PubChem BioAssay (NCI).
